Screening data (PubChem BioAssay)
HT1080 IDH1KD tx: HT-1080 IDH1 knockdown cell toxicity (counter line); HT-1080 IDH1 knockdown viability, ATP luminescence, 48 h; Potency, µM (top dose mostly 46.1 µM), for inactives: at the top dose activity, negative = toxicity, most hits filed as cytotoxic; hit rate 2% among 360,000;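 note: potency is the fitted concentration of half-maximal effect; 0% = DMSO wells and -100% = cell-free medium wells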
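Viability of IDH1-knockdown HT-1080 fibrosarcoma cells was assessed by CellTiter-Glo after 48 h at 37 °C with titrated compound; concentration-effect curves were classified by fit quality and response size.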
TDP1 cell CPT: growth inhibition of DT40 Tdp1-/-;hTDP1 cells with camptothecin (screen for TDP1 inhibitors) | chicken DT40 Tdp1-/-;hTDP1 cells + 20 nM CPT, ATP luminescence, 48 h | Potency, µM (doses to about 46.2 µM), for inactives: top-dose activity change, negative = growth inhibition, actives largely listed as inhibitors | hit rate 12% among 420,000; note: potency is the fitted concentration of half-maximal effect; nearly all actives have a fitted effect of over 55% in size
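Chicken DT40 Tdp1-/- cells stably complemented with human TDP1 were seeded at 400 cells/well in medium containing 20 nM camptothecin, exposed to pin-transferred compounds, and grown at 37 °C for at least 48 hr. Viability was read as ATP luminescence.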
12-LOX inh: ALOX12 (human) lipoxygenase inhibition. P18054. purified 12hLO, xylenol orange hydroperoxide absorbance. Potency, µM (highest dose often 108 µM), for the others: at the highest dose activity change, negative = inhibition, usual class: inhibitors. hit rate 1.1% among 580,000. AID 1671190; note: potency is the fitted concentration of half-maximal effect
Target sequence (P18054 whole entry, looked up): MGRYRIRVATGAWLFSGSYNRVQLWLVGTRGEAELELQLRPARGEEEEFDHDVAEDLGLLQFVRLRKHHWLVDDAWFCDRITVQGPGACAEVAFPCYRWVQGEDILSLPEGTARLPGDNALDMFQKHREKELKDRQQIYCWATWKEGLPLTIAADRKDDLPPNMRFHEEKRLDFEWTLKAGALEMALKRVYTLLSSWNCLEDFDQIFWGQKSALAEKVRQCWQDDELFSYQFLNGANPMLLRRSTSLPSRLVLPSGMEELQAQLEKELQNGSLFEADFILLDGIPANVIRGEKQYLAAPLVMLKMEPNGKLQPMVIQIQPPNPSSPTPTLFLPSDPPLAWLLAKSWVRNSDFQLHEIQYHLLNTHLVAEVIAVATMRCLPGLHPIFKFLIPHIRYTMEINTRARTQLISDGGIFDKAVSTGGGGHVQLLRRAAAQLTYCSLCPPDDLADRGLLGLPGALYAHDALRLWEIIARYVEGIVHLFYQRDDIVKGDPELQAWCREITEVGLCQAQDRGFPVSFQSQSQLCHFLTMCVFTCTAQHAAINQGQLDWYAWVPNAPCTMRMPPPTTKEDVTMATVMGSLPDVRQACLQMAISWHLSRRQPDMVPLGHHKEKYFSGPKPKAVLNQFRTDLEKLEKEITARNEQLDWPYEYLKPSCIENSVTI
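Purified human 12hLO (150 nM final) in 25 mM Hepes, 0.01% Triton X-100, pH 7.0 was preincubated 15 min at room temperature with compound. Then 40 uM arachidonic acid was added, 30 min. Hydroperoxide was read by Fe-XO absorbance ratio 573/405 nm.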
DT40 TDP1 no CPT: qHTS for Inhibitors of human tyrosyl-DNA phosphodiesterase 1 (TDP1): qHTS in cells in absence of CPT | Potency, µM (top dose mostly 46.2 µM), without a hit: at the top dose activity change, negative = growth inhibition, hits mostly inhibitors | DT40 Tdp1-/- hTDP1 cells, no CPT, ATP luminescence, 48 h | hit rate 15% among 420,000; note: potency is the fitted concentration of half-maximal effect; nearly all actives have a fitted effect of over 55% in size
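Compound effects on proliferation are scored in DT40 Tdp1-/-;hTDP1 cells in the absence of CPT. ATP levels (CellTiter-Glo luminescence) are recorded after a ≥48 hr, 37 °C incubation.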
IL-1B inflam inh: inflammasome signaling inhibition, IL-1 beta readout; activity change, % at 57.5 µM; THP-1 LPS/ATP IL-1B secretion, AlphaLISA, 16 h; stronger effect = lower value; hit rate 4.7% among 360,000; in the data active = activity change below about -50%; inconclusive = mostly about -30% to -49%
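Secreted IL-1B measured by AlphaLISA bead assay after 16 h compound exposure of THP-1 cells; compounds (final up to 57.5 uM) added 1 h before LPS (250 ng/mL) and ATP (1.25 mM) stimulation; lower signal means less secretion.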
HT1080-NT tox: kills 2HG-producing HT-1080-NT fibrosarcoma cells | HT-1080-NT fibrosarcoma viability, CellTiter-Glo ATP luminescence, 48 h | Potency, µM (top dose mostly 46.1 µM), for inactives: at the top dose activity, negative = less viability, most hits filed as cytotoxic | hit rate 1.6% among 360,000;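 note: NT is the 2HG producing partner of a matched IDH1 knockdown line; potency is the fitted concentration of half-maximal effect; 0% = DMSO-treated cells and -100% = media-only wells without cells; nearly all actives have a fitted effect of over 55% in size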
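HT-1080-NT fibrosarcoma cells (2HG-overproducing), 750 cells/well in RPMI with 5% FBS, dosed after 2 h and incubated 48 h at 37C. CellTiter-Glo luminescence normalized to DMSO and no-cell wells; concentration-response curves fitted and classed.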
Numbers without * were called inactive; u = inconclusive; x = not tested or not shown; [ ] = remark or other dose. This excerpt belongs to a sample that is enriched for hits. Unless noted, calls come from the whole dose curve; as a rule, active = well fitted curve in the direction sought with a large enough effect; inconclusive = small, poorly fitted or top-dose-only effect, or another doubt; inactive = no such curve, though single readings can be large; an effect the other way counts as inactive or inconclusive. Unless noted, % is set by controls: 0 for no effect and ±100 for the full control effect.

SMILES	HT1080 IDH1KD tx	TDP1 cell CPT	12-LOX inh	DT40 TDP1 no CPT	IL-1B inflam inh	HT1080-NT tox
Clc1ccc(-c2nc3n(n2)Cc2ccccc2-3)cc1	-4.3%	-15.2%	0.6%	-16.6%	12.5	-13.2%
FC(F)(F)C(Oc1nc(OC(C(F)(F)F)C(F)(F)F)nc(N2CCOCC2)n1)C(F)(F)F	x	x	-1.1%	x	x	x
O=C(Nc1ccccc1)c1cccc(N2C(=O)C3C4C=CC(C4)C3C2=O)c1 (centres undefined)	-0.2%	-22.3%	3.9%	-28.6%	18.6	-0.3%
COc1ccc(CCNC(=S)Nc2cccc(C)c2C)cc1	12.7%	u	-0.3%	u	18.0	2.2%
Cc1cc(OC2CNC2)ccc1F	x	x	8.9%[12.5 µM]	x	x	x
COC(=O)c1ccc(NC(=O)CC2C(=O)N(c3cccc(F)c3)C(=O)N2CC(C)C)cc1 (centres undefined)	x	20.6µM*	-29.8%	13µM*	x	x
COc1ccccc1-n1cnnc1SCC(=O)NC(C)c1cccc2ccccc12 (centres undefined)	x	x	2.0%	x	x	x
CCOc1ccccc1NC(=O)CN1C(=O)C(=O)c2ccccc21	x	5.8µM*	5.9%	4.11µM*	x	x
CSc1ccc(CN2CCC2(C)C(=O)NC2CCc3ccccc32)cc1 (centres undefined)	u	u	11.1%	16.4µM*	-1.5	u
CCCc1ccc(NC(=O)c2ccc3c(c2)NC(=O)CS3)cc1	x	x	13.3%	x	x	x
CC(=O)NCCC(=O)Nc1nc(-c2c[nH]c3ccccc23)cs1	-13.0%	u	u	u	-4.3	-18.0%
Cc1ccc(CN2CCC2(C)C(=O)NC2CCc3ccccc32)cc1 (centres undefined)	-21.6%	u	u	23.1µM*	0.6	-17.4%
CC1Cc2ccccc2N1C(=O)CSc1nnc(-c2ccccc2Cl)o1 (centres undefined)	x	25.9µM*	-29.4%	u	x	x
CN(C)c1ccc(C(=O)N2CCCC(n3cc(-c4nc(C5CC5)no4)nn3)C2)cc1 (centres undefined)	x	x	21.5%	x	x	x
CC(=O)C1=C(O)C(=O)N(c2nccs2)C1c1ccccc1 (centres undefined)	-4.6%	-24.1%	8.91µM*	-25.1%	12.9	-2.0%
COc1ccc(Nc2nc(-c3ccc(F)cc3F)cs2)cc1	x	x	15.8µM*	x	x	x
CC(=O)Nc1ccc(-c2ccnc3c2CC(C)(C(=O)NCc2cccc(Cl)c2)O3)cc1 (centres undefined)	u	u	7.1%	23.1µM*	-13.1	u
Brc1ccc(-c2nnc3sc(CN4CCCCC4)cn23)cc1	x	-8.8%	-6.0%	-24.7%	x	x
CS/C(N)=N/N=C/c1cc(Br)cc(Br)c1O	-6.3%	u	7.5%	16.4µM*	0.0	0.0%
COc1ccc(C(N)c2nccc3cc(OC)c(OC)cc23)cc1OC (centres undefined)	-16.3%	u	x	u	-83.4*	-0.3%
CC#CCn1cc2c3c(cccc31)[C@H](CC(C)C)N[C@H](C(=O)NCc1ccccc1)C2	x	x	32.6%[176 µM]	x	x	x
CCCCNC(=O)/C(=C\c1ccc([N+](=O)[O-])o1)NC(=O)c1ccccc1	0.0%	16.4µM*	-22.7%	u	24.7	-12.1%
C=CCn1c(N)c(C(=O)NCc2ccco2)sc1=S	14.5%	0.8%	-25.2%	-0.7%	u	9.2%
CC(C)C[C@H]1CNC(=S)N1CC1CCCN1C[C@H](Cc1ccc(O)cc1)N1C[C@H](Cc2ccccc2)N(CC2CCCCCC2)C1=S (some centres undefined)	-6.6%	u	u	20.6µM*	-28.3	0.0%
O=C(NC1CCCCC1)C1CCCN(c2cnc3nccnc3c2)C1 (centres undefined)	x	x	9.9%	x	x	x
SMILES	HT1080 IDH1KD tx	TDP1 cell CPT	12-LOX inh	DT40 TDP1 no CPT	IL-1B inflam inh	HT1080-NT tox
Fc1ccc(/C=N/Nc2cccc(Cl)c2)cc1F	x	x	3.98µM*	x	x	x
COc1cc2c(cc1OC)[C@@H]1C(=O)c3ccc4c(c3O[C@@H]1CO2)C=CC(C)(C)O4	x	0.15µM*	u	0.106µM*	x	x
COC/C=C/C1=CC2=CC(=O)C(C)(OC(=O)c3cnc4ccccc4n3)C(=O)C2=CN1C1CC1 (centres undefined)	3.8%	u	-20.3%	20.6µM*	-13.1	0.1%
O=[N+]([O-])c1cccc2ccc(/C=C/c3ccc(F)cc3)nc12	u	u	3.0%	u	5.8	-25.8%
CN(Cc1ccccc1C(F)(F)F)C(=O)Cc1ccccn1	x	x	69.8%[176 µM]	x	x	x
CCOC(=O)N1CCN(CC(O)COc2ccccc2C(C)(C)C)CC1 (centres undefined)	-3.7%	u	u	18.4µM*	1.3	-3.6%
CC(Oc1ccc(Cl)cc1Cl)c1ccnc(N)n1 (centres undefined)	u	5.8%	-4.4%	6.0%	-56.0*	-28.1%
O=C(CCc1ccccc1)Nc1ccccc1F	-6.0%	3.2%	120.2%	-11.7%	-20.8	-5.5%
O=C(c1n[nH]c(=O)c2ccccc12)N1CCN(S(=O)(=O)c2ccc3ccccc3c2)CC1	x	x	54.5%	x	x	x
Cc1onc(-c2c(F)cccc2Cl)c1C(=O)c1ccccc1O	25.9µM*	-28.5%	0.0%	u	-11.2	u
Cc1cnc(CNc2ccnc(-c3ccoc3)n2)cn1	x	11.4%	u	11.8%	x	x
CCOC(=O)c1sc(=S)n(-c2ccccc2)c1SC	1.4%	-18.4%	-3.8%	-23.2%	-10.9	2.5%
CNc1nnc(SCc2ccc(F)cc2Cl)s1	x	x	11.5%	x	x	x
CC(=O)Nc1ccc(/C=C/c2ccccn2)cc1	x	-7.7%	x	-4.3%	x	x
CC(=O)NCCc1ccc(C(=O)COc2c(Cl)cccc2Cl)s1	x	x	5.8%	x	x	x
Cc1ccsc1/C=N/N=C(c1ccccc1)c1ccccc1	x	x	6.1%	x	x	x
CC1C(=O)N(Cc2cccc(F)c2)c2ccccc2N1C(=O)c1ccccc1 (centres undefined)	-13.7%	u	2.3%	14.6µM*	-14.4	-26.4%
CCCOc1ccc(C2c3c(-c4c(C)cc(C)cc4O)n[nH]c3C(=O)N2CCO)cc1 (centres undefined)	x	20.6µM*	-9.0%	23.1µM*	x	x
O=C(N/N=C/c1cc2c(cc1Br)OCO2)c1ccccn1	-15.6%	-8.3%	127.5%	u	-7.3	1.0%
CNC(=S)N(CCc1c(C)[nH]c2ccc(C)cc12)Cc1cc(OC)c(OC)c(OC)c1	0.1%	u	-1.9%	14.6µM*	-8.7	-0.6%
CCN(CC)S(=O)(=O)c1cc(NC(=O)C2CCN(c3ncnc4sc(C)c(C)c34)CC2)ccc1Cl	-26.2%	14.6µM*	1.3%	20.6µM*	-28.4	u
COc1cc(/C=N/O)cc(I)c1OCC(=O)Nc1ccc(C)cc1	x	x	-26.5%	x	x	x
COC(=O)c1sc(=S)sc1C(=O)OC	31.6µM*	29.1µM*	44.7µM*	u	-11.7	u
